The text below walks through data of ChEMBL document CHEMBL2218924, “A broad activity screen in support of a chemogenomic map for kinase signalling research and drug discovery” (Biochem J, 2013).

For experiment [1], the target named is Death-associated protein kinase 1 (Homo sapiens) (UniProt P53355). As to conditions: at 10 µM.
Experiment [2] concerns the target Death-associated protein kinase 2 (Homo sapiens) (UniProt Q9UIK4). As to conditions: at 1 µM.
For experiment [3] the target is unchanged. As to conditions: at 10 µM.
For experiment [4], the target named is T1, Serine/threonine-protein kinase DCLK2 (Homo sapiens) (UniProt Q8N568).
T1 sequence (whole entry): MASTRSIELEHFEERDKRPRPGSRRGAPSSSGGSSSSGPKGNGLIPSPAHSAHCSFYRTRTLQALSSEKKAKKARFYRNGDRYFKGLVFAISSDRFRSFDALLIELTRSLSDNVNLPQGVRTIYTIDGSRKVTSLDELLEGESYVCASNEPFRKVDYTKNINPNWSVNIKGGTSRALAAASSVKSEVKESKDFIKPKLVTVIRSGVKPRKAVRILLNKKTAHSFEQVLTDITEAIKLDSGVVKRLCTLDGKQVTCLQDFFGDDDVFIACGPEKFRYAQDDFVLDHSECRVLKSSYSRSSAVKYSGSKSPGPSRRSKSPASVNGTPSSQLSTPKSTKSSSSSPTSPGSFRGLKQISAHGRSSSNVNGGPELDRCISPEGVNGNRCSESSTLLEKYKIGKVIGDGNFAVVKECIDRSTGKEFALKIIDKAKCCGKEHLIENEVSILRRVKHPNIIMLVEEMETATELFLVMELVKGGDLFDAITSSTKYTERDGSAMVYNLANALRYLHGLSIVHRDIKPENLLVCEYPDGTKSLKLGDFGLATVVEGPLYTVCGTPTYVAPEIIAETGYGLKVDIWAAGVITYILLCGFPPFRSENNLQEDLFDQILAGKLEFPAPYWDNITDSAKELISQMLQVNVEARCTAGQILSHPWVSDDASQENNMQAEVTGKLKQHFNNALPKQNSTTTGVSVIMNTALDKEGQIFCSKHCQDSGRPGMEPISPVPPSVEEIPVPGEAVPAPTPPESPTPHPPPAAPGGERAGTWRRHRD
To be noted: at 1 µM.

Experiment [5] concerns the target T1, Serine/threonine-protein kinase DCLK2 (Homo sapiens). As to conditions: at 10 µM.
In experiment [6] the target is T2, Discoidin domain-containing receptor 2 (Homo sapiens) (UniProt Q16832).
T2 sequence (whole entry): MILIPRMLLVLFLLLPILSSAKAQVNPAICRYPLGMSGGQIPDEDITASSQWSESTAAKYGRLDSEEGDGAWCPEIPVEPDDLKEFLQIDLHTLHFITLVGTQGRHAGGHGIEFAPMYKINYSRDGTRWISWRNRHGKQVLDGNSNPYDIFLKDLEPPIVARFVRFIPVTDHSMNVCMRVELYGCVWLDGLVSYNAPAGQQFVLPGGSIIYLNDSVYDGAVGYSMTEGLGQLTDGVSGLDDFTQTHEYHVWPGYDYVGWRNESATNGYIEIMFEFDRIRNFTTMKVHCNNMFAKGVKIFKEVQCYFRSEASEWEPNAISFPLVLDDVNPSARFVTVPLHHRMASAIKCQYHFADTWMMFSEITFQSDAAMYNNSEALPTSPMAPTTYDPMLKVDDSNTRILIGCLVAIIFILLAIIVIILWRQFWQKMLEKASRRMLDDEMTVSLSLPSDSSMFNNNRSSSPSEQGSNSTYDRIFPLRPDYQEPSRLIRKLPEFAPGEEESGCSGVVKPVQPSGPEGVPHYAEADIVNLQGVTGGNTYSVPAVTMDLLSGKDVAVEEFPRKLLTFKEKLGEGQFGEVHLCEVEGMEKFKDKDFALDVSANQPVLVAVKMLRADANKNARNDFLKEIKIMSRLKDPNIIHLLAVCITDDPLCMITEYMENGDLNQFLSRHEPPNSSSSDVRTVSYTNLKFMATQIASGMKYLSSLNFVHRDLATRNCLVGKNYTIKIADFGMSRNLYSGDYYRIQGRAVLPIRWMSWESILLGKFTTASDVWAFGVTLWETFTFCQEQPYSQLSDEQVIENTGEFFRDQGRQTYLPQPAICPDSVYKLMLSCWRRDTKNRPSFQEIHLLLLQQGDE
To be noted: at 1 µM.

In experiment [7] the target is T2, Discoidin domain-containing receptor 2 (Homo sapiens). To be noted: at 10 µM.
For experiment [8], the target named is T3, Myotonin-protein kinase (Homo sapiens) (UniProt Q09013).
T3 sequence (whole entry): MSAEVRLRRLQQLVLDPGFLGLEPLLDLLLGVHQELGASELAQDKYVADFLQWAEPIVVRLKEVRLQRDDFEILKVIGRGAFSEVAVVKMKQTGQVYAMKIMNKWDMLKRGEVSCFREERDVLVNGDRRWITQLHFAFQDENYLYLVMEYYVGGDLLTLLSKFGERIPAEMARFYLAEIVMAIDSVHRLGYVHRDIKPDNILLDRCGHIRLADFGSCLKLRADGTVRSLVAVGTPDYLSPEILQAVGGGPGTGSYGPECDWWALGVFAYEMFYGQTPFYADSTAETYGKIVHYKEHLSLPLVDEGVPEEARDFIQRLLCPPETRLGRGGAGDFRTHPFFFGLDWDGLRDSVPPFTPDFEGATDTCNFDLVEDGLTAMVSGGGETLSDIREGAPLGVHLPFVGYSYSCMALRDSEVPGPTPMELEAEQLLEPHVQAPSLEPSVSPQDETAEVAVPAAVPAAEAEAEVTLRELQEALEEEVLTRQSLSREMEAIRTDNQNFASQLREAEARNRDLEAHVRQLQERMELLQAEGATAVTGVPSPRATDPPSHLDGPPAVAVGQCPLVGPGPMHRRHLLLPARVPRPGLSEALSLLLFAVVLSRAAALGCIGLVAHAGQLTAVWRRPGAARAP
As to conditions: at 1 µM.

Experiment [9] concerns the target T3, Myotonin-protein kinase (Homo sapiens). To be noted: at 10 µM.
The target in experiment [10] is T4, Serine/threonine-protein kinase 17A (Homo sapiens) (UniProt Q9UEE5).
T4 sequence (whole entry): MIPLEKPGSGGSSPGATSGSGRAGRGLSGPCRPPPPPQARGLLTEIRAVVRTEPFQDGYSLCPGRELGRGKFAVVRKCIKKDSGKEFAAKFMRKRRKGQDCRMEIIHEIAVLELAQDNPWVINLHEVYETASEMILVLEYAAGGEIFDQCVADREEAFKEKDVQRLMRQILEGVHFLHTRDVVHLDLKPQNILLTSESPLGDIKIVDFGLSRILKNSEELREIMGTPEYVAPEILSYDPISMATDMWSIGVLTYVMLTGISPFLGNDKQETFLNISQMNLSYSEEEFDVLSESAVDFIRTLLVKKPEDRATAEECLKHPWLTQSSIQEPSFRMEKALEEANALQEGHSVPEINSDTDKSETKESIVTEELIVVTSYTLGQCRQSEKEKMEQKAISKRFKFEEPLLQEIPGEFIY
To be noted: at 1 µM.

The target of experiment [11] is T4, Serine/threonine-protein kinase 17A (Homo sapiens). To be noted: at 10 µM.
Experiment [12] addresses T5, Dual specificity tyrosine-phosphorylation-regulated kinase 2 (Homo sapiens) (UniProt Q92630).
T5 sequence (whole entry): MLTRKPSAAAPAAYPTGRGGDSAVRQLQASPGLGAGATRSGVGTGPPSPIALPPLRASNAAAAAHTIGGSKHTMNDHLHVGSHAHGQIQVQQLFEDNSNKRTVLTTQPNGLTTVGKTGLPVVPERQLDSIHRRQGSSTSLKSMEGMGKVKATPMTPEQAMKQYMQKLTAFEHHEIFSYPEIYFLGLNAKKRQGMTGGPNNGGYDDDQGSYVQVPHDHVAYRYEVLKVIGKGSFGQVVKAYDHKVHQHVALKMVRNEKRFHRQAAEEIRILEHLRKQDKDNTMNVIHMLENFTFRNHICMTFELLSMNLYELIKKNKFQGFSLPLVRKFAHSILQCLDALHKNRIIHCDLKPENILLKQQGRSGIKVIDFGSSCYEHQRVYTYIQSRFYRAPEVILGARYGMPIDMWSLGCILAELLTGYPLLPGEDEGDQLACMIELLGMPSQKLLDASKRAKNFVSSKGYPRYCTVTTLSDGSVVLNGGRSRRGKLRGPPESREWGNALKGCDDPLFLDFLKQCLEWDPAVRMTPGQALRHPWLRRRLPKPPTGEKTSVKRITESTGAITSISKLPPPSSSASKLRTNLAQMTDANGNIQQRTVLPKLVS
To be noted: at 1 µM.

Experiment [13] has as its target T5, Dual specificity tyrosine-phosphorylation-regulated kinase 2 (Homo sapiens). As to conditions: at 10 µM.
In experiment [14] the target is Epidermal growth factor receptor (Homo sapiens) (UniProt P00533). As to conditions: at 1 µM.
Sequence of Epidermal growth factor receptor (Homo sapiens) (P00533 whole entry): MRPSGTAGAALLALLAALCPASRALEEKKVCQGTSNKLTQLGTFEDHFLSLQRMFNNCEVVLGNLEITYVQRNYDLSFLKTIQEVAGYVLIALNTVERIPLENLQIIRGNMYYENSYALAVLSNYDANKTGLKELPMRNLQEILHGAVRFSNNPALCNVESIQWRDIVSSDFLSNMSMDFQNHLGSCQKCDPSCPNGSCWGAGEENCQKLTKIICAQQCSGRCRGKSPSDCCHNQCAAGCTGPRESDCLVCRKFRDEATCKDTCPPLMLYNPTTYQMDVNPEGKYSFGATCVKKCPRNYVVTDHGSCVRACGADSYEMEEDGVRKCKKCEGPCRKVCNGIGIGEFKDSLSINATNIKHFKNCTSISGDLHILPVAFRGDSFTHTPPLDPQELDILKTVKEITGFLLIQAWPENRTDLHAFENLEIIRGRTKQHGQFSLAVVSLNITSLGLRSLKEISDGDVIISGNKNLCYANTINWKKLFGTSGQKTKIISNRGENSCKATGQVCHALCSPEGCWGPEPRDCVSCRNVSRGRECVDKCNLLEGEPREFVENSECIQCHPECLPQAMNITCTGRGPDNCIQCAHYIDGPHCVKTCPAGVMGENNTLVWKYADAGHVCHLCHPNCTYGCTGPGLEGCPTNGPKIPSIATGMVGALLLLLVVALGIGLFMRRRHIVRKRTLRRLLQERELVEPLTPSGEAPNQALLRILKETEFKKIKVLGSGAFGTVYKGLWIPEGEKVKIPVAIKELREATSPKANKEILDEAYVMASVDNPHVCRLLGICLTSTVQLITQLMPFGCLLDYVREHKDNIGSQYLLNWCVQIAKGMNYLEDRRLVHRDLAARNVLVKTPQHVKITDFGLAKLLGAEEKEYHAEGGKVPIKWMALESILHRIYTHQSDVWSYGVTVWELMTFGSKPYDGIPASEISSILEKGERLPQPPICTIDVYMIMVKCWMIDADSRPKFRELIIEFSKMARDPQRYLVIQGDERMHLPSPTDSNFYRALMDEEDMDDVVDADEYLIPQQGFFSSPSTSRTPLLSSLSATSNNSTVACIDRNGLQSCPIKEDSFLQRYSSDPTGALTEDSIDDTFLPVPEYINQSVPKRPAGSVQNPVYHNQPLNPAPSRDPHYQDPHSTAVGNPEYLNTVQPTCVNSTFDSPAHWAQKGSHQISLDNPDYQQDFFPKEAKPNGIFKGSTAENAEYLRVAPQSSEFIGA
For experiment [15] the target is unchanged. As to conditions: at 10 µM.
The target of experiment [16] is T6, Ephrin type-A receptor 1 (Homo sapiens) (UniProt P21709).
T6 sequence (whole entry): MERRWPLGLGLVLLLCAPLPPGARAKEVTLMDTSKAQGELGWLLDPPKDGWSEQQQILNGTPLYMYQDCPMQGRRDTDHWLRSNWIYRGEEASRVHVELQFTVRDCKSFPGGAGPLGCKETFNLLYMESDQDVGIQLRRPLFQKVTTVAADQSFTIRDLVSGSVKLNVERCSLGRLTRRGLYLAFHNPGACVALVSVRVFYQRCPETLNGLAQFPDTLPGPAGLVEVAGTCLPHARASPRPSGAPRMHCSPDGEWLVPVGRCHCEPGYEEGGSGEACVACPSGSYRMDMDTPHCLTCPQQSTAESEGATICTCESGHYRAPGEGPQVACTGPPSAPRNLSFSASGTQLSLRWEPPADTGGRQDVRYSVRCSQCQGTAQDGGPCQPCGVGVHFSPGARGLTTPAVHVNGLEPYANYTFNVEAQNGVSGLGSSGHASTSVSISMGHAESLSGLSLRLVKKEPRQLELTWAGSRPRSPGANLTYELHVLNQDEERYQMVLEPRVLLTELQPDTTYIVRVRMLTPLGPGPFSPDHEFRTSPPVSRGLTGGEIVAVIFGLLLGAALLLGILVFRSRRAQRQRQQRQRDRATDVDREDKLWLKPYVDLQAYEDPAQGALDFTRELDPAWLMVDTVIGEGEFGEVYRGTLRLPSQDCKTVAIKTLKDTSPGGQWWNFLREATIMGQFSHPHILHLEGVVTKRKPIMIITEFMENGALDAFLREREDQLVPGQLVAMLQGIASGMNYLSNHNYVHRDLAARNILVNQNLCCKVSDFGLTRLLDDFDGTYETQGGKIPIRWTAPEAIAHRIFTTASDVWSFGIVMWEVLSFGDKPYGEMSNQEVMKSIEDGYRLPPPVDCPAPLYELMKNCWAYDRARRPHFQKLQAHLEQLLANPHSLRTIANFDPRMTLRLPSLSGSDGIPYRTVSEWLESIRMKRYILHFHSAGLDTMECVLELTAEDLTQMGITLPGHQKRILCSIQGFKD
As to conditions: at 1 µM.

In experiment [17] the target is T6, Ephrin type-A receptor 1 (Homo sapiens). To be noted: at 10 µM.
The target in experiment [18] is Ephrin type-A receptor 2 (Homo sapiens) (UniProt P29317). As to conditions: at 1 µM.
Sequence of Ephrin type-A receptor 2 (Homo sapiens) (P29317 whole entry): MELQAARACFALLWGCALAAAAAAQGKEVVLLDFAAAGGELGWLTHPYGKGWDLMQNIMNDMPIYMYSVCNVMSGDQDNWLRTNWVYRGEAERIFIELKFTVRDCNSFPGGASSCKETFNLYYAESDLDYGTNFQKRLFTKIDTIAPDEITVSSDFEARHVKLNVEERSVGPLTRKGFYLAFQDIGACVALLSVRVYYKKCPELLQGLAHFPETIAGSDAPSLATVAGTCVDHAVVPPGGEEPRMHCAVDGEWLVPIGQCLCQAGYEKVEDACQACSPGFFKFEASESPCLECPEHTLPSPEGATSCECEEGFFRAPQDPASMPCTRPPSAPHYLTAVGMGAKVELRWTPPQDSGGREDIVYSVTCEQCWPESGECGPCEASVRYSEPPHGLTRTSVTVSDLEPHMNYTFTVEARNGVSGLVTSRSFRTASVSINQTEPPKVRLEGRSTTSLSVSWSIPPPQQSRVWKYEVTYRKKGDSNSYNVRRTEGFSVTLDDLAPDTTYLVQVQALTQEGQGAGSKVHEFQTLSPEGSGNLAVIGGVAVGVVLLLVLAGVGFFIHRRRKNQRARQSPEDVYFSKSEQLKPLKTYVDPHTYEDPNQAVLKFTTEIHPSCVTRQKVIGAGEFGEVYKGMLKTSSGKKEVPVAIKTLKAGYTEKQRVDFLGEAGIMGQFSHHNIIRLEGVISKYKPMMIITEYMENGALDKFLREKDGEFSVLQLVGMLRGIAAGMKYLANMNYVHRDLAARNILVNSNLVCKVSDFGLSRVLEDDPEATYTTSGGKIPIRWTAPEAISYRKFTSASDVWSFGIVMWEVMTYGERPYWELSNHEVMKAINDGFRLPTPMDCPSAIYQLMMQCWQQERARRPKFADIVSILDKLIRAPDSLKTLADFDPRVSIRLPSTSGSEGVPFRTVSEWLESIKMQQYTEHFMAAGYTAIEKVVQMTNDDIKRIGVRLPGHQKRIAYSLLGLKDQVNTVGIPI
For experiment [19] the target is unchanged. To be noted: at 10 µM.
In experiment [20] the target is T7, Ephrin type-A receptor 3 (Homo sapiens) (UniProt P29320).
T7 sequence (whole entry): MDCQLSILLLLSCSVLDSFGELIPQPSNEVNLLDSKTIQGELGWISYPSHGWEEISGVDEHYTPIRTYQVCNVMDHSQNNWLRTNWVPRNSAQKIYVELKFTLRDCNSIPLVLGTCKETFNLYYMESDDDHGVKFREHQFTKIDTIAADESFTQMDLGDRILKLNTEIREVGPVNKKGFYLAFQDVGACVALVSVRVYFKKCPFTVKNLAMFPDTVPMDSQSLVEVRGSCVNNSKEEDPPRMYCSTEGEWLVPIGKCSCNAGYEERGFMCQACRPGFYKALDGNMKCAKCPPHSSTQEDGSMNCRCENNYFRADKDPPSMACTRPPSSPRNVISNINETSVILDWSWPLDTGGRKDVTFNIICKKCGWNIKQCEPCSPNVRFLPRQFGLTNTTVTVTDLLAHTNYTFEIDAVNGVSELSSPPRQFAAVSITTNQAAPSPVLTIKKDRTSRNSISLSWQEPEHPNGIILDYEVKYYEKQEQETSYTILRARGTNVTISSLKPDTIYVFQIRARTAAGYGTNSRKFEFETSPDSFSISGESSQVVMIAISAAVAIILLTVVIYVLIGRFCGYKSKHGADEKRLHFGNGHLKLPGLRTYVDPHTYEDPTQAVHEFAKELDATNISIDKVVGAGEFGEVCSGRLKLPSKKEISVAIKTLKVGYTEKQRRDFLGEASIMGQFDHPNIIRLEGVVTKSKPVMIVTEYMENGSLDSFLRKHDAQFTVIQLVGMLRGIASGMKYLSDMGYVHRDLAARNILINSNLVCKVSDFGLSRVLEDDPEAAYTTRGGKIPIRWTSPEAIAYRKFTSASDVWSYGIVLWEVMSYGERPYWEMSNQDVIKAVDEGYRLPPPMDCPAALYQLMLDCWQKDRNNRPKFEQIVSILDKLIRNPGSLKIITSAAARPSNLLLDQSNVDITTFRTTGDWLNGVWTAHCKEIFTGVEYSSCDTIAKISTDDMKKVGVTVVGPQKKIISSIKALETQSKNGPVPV
To be noted: at 1 µM.

Sequence of Death-associated protein kinase 2 (Homo sapiens) (Q9UIK4 whole entry, looked up): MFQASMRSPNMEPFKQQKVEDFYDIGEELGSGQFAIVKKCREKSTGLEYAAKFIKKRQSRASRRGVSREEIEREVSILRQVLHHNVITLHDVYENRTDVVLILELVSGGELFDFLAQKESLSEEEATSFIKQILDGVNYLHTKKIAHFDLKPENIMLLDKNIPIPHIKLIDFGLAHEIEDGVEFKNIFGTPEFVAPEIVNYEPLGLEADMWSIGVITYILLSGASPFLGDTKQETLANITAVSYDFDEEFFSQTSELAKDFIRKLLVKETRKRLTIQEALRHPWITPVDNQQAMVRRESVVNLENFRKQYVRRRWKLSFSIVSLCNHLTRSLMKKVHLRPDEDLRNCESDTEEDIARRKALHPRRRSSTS
Sequence of Death-associated protein kinase 1 (Homo sapiens) (P53355 whole entry, looked up): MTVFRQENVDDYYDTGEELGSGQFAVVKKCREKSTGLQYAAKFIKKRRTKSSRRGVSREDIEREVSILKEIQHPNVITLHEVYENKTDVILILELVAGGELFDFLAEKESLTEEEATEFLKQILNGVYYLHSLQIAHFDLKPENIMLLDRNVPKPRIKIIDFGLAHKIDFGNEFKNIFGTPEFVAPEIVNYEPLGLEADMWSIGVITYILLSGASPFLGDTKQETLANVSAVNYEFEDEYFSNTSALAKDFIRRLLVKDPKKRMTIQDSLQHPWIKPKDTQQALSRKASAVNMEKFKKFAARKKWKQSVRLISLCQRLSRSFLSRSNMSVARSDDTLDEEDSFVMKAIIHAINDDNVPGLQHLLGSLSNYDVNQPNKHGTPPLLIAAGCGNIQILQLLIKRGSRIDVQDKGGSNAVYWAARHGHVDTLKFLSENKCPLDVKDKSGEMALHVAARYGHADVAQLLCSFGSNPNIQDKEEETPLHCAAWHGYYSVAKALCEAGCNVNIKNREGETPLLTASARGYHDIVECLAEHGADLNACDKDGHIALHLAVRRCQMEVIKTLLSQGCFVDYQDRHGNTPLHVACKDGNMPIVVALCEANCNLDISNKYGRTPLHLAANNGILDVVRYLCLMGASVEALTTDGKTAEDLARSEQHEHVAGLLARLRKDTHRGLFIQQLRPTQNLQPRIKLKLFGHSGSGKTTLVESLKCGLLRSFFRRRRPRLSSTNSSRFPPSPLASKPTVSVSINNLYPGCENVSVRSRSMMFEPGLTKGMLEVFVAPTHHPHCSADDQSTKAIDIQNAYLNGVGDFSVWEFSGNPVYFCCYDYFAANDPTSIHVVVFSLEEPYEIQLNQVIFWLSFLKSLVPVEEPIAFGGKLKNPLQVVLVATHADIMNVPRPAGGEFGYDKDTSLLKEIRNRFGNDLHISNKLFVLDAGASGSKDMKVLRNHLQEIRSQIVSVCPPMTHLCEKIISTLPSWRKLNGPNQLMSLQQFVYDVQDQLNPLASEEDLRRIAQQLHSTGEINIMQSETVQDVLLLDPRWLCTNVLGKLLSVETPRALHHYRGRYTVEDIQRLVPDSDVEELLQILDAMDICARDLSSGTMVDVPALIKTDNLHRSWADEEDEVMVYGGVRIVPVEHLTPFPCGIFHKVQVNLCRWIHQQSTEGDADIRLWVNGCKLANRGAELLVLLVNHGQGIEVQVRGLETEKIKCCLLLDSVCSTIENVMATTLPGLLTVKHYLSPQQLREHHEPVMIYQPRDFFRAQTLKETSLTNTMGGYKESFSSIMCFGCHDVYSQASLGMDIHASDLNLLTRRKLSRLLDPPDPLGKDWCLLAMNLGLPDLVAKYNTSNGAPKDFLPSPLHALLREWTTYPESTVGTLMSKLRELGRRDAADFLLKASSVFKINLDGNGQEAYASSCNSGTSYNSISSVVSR

As for `O=C1NC(=O)/C(=C/c2ccc3c(c2)OC(F)(F)O3)S1`, the residual activity in [1] stood at 81%; in experiment [2], 95%; in experiment [3], 96%; in experiment [4], 110%; in experiment [5], 66%; in experiment [6], 130%. In addition, the residual activity in [7] was determined as 105%; in experiment [8] it was 104%; in experiment [9], 104%; in [10], 118%; in experiment [11] it was 99%; in experiment [12], 86%. Besides, the residual activity in experiment [13] was 65%; in experiment [14], 116%; in [15] it was 119%; in experiment [16] it was 93%; in experiment [17], 96%; in [18], 107%. Besides, the residual activity in [19] came to 115%; in experiment [20], 103%.

The residual activity is the signal under treatment as a percentage of the control signal.
